Screening results (PubChem)
Efflux pump mplx: inhibitors of Candida efflux pumps in yeast, primary screen, S. cerevisiae, Nile Red, multiplex; S. cerevisiae Candida pump triplex; inhibition, % at 10 µM; 0.44% of 330,000 active; AID 485275, 2010;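 active means plate passing quality check with inhibition over a set limit, or well fluorescence over plate mean plus 4 SD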;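 further: Nile Red retained in pooled yeast measured as flow cytometry median fluorescence; higher means more Nile Red kept so more efflux inhibition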
Mot1-301 SUMO: yeast Mot1-301 growth rescue at high temperature, primary screen, SUMOylation pathway inhibitor project, S. cerevisiae, ATP luminescence, 38.5C. S. cerevisiae Mot1-301 growth rescue; percent above DMSO median, 100 means doubled. growth rescue, % at 18.8 µM. 1% of 320,000 active. AID 2716, 2010;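 active means every valid replicate shows activation above 250% relative to neutral control wells; inactive means the rest, any valid replicate at or below 250%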
ATG4B inhibitor: ATG4B protease inhibitors, primary screen, biochemical, fluorescence, uHTS; Cysteine protease ATG4B (Homo sapiens), Q9Y4P1; ATG4B cleavage of LC3-PLA2, NBD-HPC fluorescence, 1 h; 0.51% of 340,000 active; inhibition, % at 8.33 µM; in the data active means inhibition above about 40%
Target sequence (Q9Y4P1 whole entry, looked up): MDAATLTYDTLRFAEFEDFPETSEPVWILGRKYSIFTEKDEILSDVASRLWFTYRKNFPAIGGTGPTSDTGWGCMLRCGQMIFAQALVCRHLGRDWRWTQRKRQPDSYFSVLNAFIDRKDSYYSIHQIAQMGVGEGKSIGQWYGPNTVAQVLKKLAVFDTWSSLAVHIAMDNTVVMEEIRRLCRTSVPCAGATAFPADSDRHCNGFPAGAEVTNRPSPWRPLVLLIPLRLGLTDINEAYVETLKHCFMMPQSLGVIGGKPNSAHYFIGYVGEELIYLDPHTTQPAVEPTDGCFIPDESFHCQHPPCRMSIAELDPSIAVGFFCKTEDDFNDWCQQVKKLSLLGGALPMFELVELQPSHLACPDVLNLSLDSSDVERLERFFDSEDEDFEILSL
V-ATPase pHluor: regulators of yeast V-ATPase proton pumping, primary screen, pHLuorin cytosolic pH fluorescence. 0.37% of 350,000 active. AID 504577, 2011. response, % at 10 µM. S. cerevisiae; in the data active means response mostly above about 7.3%, no sharp cut-off; inactive means mostly below about 5.4%; further: actives read high
AI-2 QS mod: Vibrio harveyi AI-2 quorum sensing modulators, primary screen, JMH597 strain, luminescence/OD600 ratio | AID 2094, 2009 | Vibrio harveyi JMH597 AI-2 luminescence/OD600 ratio, 9 h; active compounds read low; strain lacks LuxN and CqsS sensors; 0 = neutral-control median | 0.4% of 300,000 active | activity change, % at 7.5 µM; in the data active means activity change below about -75%, passing the limit was not always enough;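 further: luminescence divided by OD600 gain over 9 h not by final OD600 alone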
Yeast Mot1 SUMO: growth restoration of Mot1-301 yeast on galactose, dose response, SUMO pathway inhibitor project, whole organism, S. cerevisiae, ATP luminescence, cherry-picked samples; shares compounds with Mot1-301 SUMO; growth activity, percent, % at 42 µM; S. cerevisiae Mot1-301 galactose growth, 24 h; -100 = growth of slx-deleted rescue strain; 2,300 tested, under 10 active;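 active means Signal drops as the depositor expects, and the fitted half-maximal dose is no more than ten times the top valid tested dose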;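 further: more negative values mean stronger growth rescue toward the control strain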
Each line names hits and unclear results; the compound was inactive in the other large screens (follow-up assays come after a bar, where shown); ! = not active in a repeat. Compounds with a hit are over-represented: about 2.5% of the library has one in this group of screens.

N/C(=N/OC(=O)c1ccccc1F)c1nonc1N	none
CC(C)c1onc(C(=O)N2CCN(Cc3ccccc3)CC2)c1[N+](=O)[O-]	none
COC(=O)c1ccc(-c2cc(CC3(C(=O)OC)CCN(C(=O)OC(C)(C)C)CC3)on2)cc1	none
O=C(COc1ccccc1)Nc1cccc(-c2nnc(-c3ccccc3)o2)c1	Mot1-301 SUMO active | Yeast Mot1 SUMO inactive
N#CC1=C(SCC(N)=O)NC(=O)CC1c1ccccc1Cl (stereo not given)	Mot1-301 SUMO 612.8 | Yeast Mot1 SUMO inactive
O=C(Nc1ccc(F)cc1F)c1ccc(-n2cccn2)nc1	none (no result: Mot1-301 SUMO)
Cc1ccc(S(=O)(=O)N(C)c2ccc(C(=O)NCc3ccccc3F)cc2)cc1	none
COc1ccc(CCNC(=O)C(NS(=O)(=O)c2cccc3nsnc23)C(C)C)cc1OC (stereo not given)	none (no result: Mot1-301 SUMO)
COc1cccc(NC(=O)CN(C)C(=O)c2ccccc2OCc2c(C)noc2C)c1	Mot1-301 SUMO active | Yeast Mot1 SUMO inactive
CC(=O)c1ccc(Nc2cc(C)nc3ccccc23)cc1	Mot1-301 SUMO 573.5 | Yeast Mot1 SUMO inactive
CCOc1ccc(C(=O)NCCc2cnc[nH]2)cc1OCC	none
C=CCSc1nnc2c(n1)[nH]c1c(C)cccc12	Mot1-301 SUMO 531.7 | Yeast Mot1 SUMO inactive
CCOc1cc(/C=C/C(=O)c2ccc(O)cc2)ccc1OCC(=O)N(C)C	none
CCC(=O)Nc1ccc(C(=O)COC(=O)c2sc(C)nc2C)cc1	none (no result: Efflux pump mplx, Mot1-301 SUMO, AI-2 QS mod)
Cc1cc(Cc2ccc([N+](=O)[O-])cc2)c(C)cn1	none
O=C(O)c1ccc(/C=N/NC(=O)c2cc(-c3ccc4c5c(cccc35)CC4)n[nH]2)cc1	Mot1-301 SUMO active | Yeast Mot1 SUMO inactive
COc1ccc(-c2nc(NC(=O)C3=NN(c4cccc(C)c4)C(=O)CC3)sc2C)cc1	none
CC1CCN(CCCCOc2cccc(C(C)C)c2)CC1	Mot1-301 SUMO 408.0 | Yeast Mot1 SUMO inactive
Cc1cc(C)cc(C(=O)NC(CC(N)=O)c2ccc(NCCN3CCOCC3)c([N+](=O)[O-])c2)c1 (stereo not given)	Mot1-301 SUMO 644.2 | Yeast Mot1 SUMO inactive
CCc1ccc(NC(=O)c2ccc(NC3=NC4CS(=O)(=O)CC4S3)cc2)cc1 (stereo not given)	none
O=C(NCC1CCCO1)C1CC(c2ccc(Cl)c(Cl)c2)=NO1 (stereo not given)	Mot1-301 SUMO 870 | Yeast Mot1 SUMO inactive
O=C(c1cc(-c2ccc(Cl)c(Cl)c2)on1)N1CCN(c2ccccc2)CC1	Mot1-301 SUMO active | Yeast Mot1 SUMO inactive
CCCC(=O)Nc1ccc(Sc2ccc([N+](=O)[O-])cc2)cc1	Mot1-301 SUMO 374 | Yeast Mot1 SUMO inactive
C=C(C)C(=O)Nc1cccnc1Oc1ccc(F)cc1F	Mot1-301 SUMO active | Yeast Mot1 SUMO inactive
CC1CCN(CCCCOc2ccc(F)cc2)CC1	Mot1-301 SUMO 547.5 | Yeast Mot1 SUMO inactive
O=C(O)C1C=CCC(C(=O)O)C1 (stereo not given)	none (no result: Efflux pump mplx, Mot1-301 SUMO, ATG4B inhibitor, AI-2 QS mod)
O=C(O)c1ccccc1C(=O)NCC(O)COc1ccc(Cl)cc1 (stereo not given)	none
C#CCOCCOCCOCCNc1nc(N2CCN(C(=O)CCCCCCCCCCNC(=O)[C@@H](CCC(=O)O)n3cc(CCCCCN)nn3)CC2)nc(N2CCN(C(=O)CCCCCCCCCCNC(=O)[C@H](CCCCN)n3cc(C[C@@H](C)CC)nn3)CC2)n1	none (no result: AI-2 QS mod)
COc1ccc(C2C(C(C)=O)=C(O)C(=O)N2CCO)c(OC)c1 (stereo not given)	Mot1-301 SUMO 893.0 | Yeast Mot1 SUMO inactive
CN1CCCC(OC(=O)c2cc(Cl)ccc2Cl)C1 (stereo not given)	none
N#C/C(=C\c1cc([N+](=O)[O-])c(N2CCOCC2)cc1N1CCOCC1)c1nc2ccccc2[nH]1	Mot1-301 SUMO 361 | Yeast Mot1 SUMO inactive
O=C(COC(=O)CSc1ccc([N+](=O)[O-])cc1)NC1CCCCCCC1	Mot1-301 SUMO 460.5 (no result: AI-2 QS mod) | Yeast Mot1 SUMO inactive
COc1ccc(C)cc1NC(=O)NNC(=O)C(C)Oc1ccc(F)cc1Cl (stereo not given)	none
CC1CCCN(C(=O)Cc2ccc(F)cc2)C1 (stereo not given)	Mot1-301 SUMO 408 | Yeast Mot1 SUMO inactive
NC(=S)N/N=C/c1cccc(O)c1O	Mot1-301 SUMO 629.9 | Yeast Mot1 SUMO inactive
CCOC(=O)c1c(/N=C/C2C(=O)CCCC2=O)sc2c1CCCC2	Mot1-301 SUMO 467.1 | Yeast Mot1 SUMO inactive
COc1ccc(-n2nnnc2SCC#CCO)cc1	none
Cc1ccc(NCc2n[nH]c(=S)n2Cc2ccccc2)cc1Cl	none (no result: Efflux pump mplx, Mot1-301 SUMO)
COc1ccc(NC(=O)c2cc3ccc4c5ccccc5[nH]c4c3cc2O)cc1	none
CN(c1cccnc1)c1ncnc2[nH]ncc12	Mot1-301 SUMO active | Yeast Mot1 SUMO inactive
O=C(COC(=O)Cc1ccsc1)NC1CCCCCC1	Mot1-301 SUMO 609.1 | Yeast Mot1 SUMO inactive
O=C(OCC(=O)N1CCN(S(=O)(=O)c2ccccc2)CC1)C1CCC1	none (no result: AI-2 QS mod)
Cc1ccc(C(C(=O)NC2CCCC2)N(Cc2cccs2)C(=O)c2csnn2)o1 (stereo not given)	none
O=C1C=C(c2ccc(F)c(Cl)c2)C[C@@H](c2ccc(F)cc2)C1	none (no result: AI-2 QS mod)
CCCN1C(=O)c2ccc(C(=O)Nc3nccs3)cc2C1=O	Mot1-301 SUMO 543.7 | Yeast Mot1 SUMO inactive
CN=C(Nc1cccnc1)c1ccccc1	Mot1-301 SUMO 421 | Yeast Mot1 SUMO inactive
CCOc1cc2c3c(c1)C1(OCCO1)C(=O)N3C(C)(C)CC2C (stereo not given)	none
CC(C)C[C@@H](CNCC(=O)[C@H](CC(C)C)NC(=O)c1[nH]cnc1C(=O)N[C@@H](C)CN)NC(=O)c1nc[nH]c1C(=O)N[C@@H](CC(=O)O)C(=O)O	none (no result: Efflux pump mplx, Mot1-301 SUMO, AI-2 QS mod)
Cc1ccc(C(c2c(C)nn(-c3ccccc3)c2N)c2c(C)nn(-c3ccccc3)c2N)cc1	none
CC1CCN(CCCOc2ccc(OCc3ccccc3)cc2)CC1	Mot1-301 SUMO 551.4 | Yeast Mot1 SUMO inactive
CC1(c2ccccc2)NC(=O)N(CC(=O)N2CCN(S(=O)(=O)c3c(F)cccc3F)CC2)C1=O (stereo not given)	none (no result: AI-2 QS mod)
O=C1CC(c2ccccc2)Sc2ccccc2N1 (stereo not given)	none
CN(C)c1ccc(/C=N\Nc2ccccn2)cc1	Mot1-301 SUMO 457.9 | Yeast Mot1 SUMO inactive
CCOC(=O)C1CCN(C2=NC(=O)/C(=C/c3ccc(Cl)cc3)S2)CC1	none
Cc1ccc(NS(=O)(=O)c2ccc(NC(=O)C3CCCO3)cc2)cc1 (stereo not given)	Mot1-301 SUMO 469 | Yeast Mot1 SUMO inactive
CCOC(=O)c1sc(NC(=O)CSc2nc(C)cc(-c3ccccc3)n2)c(C#N)c1C	none
O=C(CSC1=NS(=O)(=O)c2ccccc21)Nc1ccccc1	none
CCCCn1c(=N)n(CC(=O)c2ccco2)c2ccccc21	none
Cc1ccc(CNS(=O)(=O)c2ccc3c(c2)NC(=O)C(C)S3)cc1 (stereo not given)	none
C=CCNC(=O)C1CC2Cn3c(nc4cc5ccccc5cc43)C2N1C (stereo not given)	none
C[C@@]12C(=O)Nc3cc(F)ccc3C(=O)N1[C@H]1c3ccccc3OC[C@@H]1[C@@H]2c1ccccc1	Mot1-301 SUMO active (no result: AI-2 QS mod) | Yeast Mot1 SUMO inactive
